# Sampled rows, rich in hits. Any-hit rate of the full collection: about 17%.
# TGFb inhibitor – TGF-b pathway inhibition | HepG2 CAGA-GFP TGF-b/SMAD3 reporter, GFP fluorescence, 18 h; TGF-beta stimulated, 500 pg/mL final | Potency, µM (highest dose often 46.1 µM), inactives show top-dose activity, negative = inhibition, most hits filed as inhibitors | 410,000 tested, 1.2% active; further: on the % scale 0 is the no-effect control and ±100 the full control effect; nearly all actives have a fitted effect of over 65% in size
#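 First, reporter cells (HEPG2 CAGA-GFP) rested 2 h at 37 degrees C. Next, compounds were pinned in and TGF-beta added to 500 pg/mL final. After 18 h, GFP was imaged per cell and summed per well.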
# HT1080NT lethal – kills 2HG-producing HT-1080-NT fibrosarcoma cells. AID 686970. Potency, µM (titrated, usually from 46.1 µM), without a hit: top-dose activity, negative = less viability, usual class: cytotoxic. HT-1080-NT fibrosarcoma viability, CellTiter-Glo ATP luminescence, 48 h. 360,000 tested, 1.6% active;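 further: NT is the 2HG producing partner of a matched IDH1 knockdown line; 0% = DMSO-treated cells and -100% = media-only wells without cells; nearly all actives have a fitted effect of over 55% in size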
#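 HT-1080-NT fibrosarcoma cells (2HG-overproducing), 750 cells/well in RPMI with 5% FBS, dosed after 2 h and incubated 48 h at 37C. CellTiter-Glo luminescence normalized to DMSO and no-cell wells; concentration-response curves fitted and classed.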
# HT1080 IDH1KD tx – HT-1080 IDH1 knockdown cell toxicity (counter line); AID 686971; Potency, µM (series often up to 46.1 µM), without a hit: at the top dose activity, negative = toxicity, most hits filed as cytotoxic; 360,000 tested, 2% active; HT-1080 IDH1 knockdown viability, ATP luminescence, 48 h;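 further: 0% = DMSO wells and -100% = cell-free medium wells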
#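 Using the IDH1-knockdown HT-1080 line run in the same batch and compound series as the NT line, viability after 48 h at 37 °C was determined by CellTiter-Glo luminescence and expressed as % activity.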
# HepG2 viability – HepG2 cytotoxicity, counter-screen for TGF-b inhibitors; HepG2 CAGA-GFP viability, ATP luminescence, 18 h; Potency, µM (highest dose often 46.1 µM), for inactives: top-dose activity change, negative = cytotoxicity, actives largely listed as cytotoxic; 410,000 tested, 0.76% active; AID 588856
#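 CellTiter-Glo luminescence gave cytotoxicity after 18 hours at 37 degrees C. The cells were HepG2 CAGA-GFP in 1% FBS DMEM, stimulated with 500 pg/mL TGF-beta after compound addition. %Activity was normalised to no-cell wells (complete cell-killing) and DMSO (no toxicity), and curves were fitted and classified.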
# DT40 TDP1 no CPT – qHTS for Inhibitors of human tyrosyl-DNA phosphodiesterase 1 (TDP1): qHTS in cells in absence of CPT; DT40 Tdp1-/- hTDP1 cells, no CPT, ATP luminescence, 48 h; Potency, µM (titrated, usually from 46.2 µM), without a hit: at the highest dose activity change, negative = growth inhibition, usual class: inhibitors; 420,000 tested, 15% active; AID 686978, 2013; further: on the % scale 0 is the no-effect control and ±100 the full control effect; nearly all actives have a fitted effect of over 55% in size
#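 A cellular qHTS used chicken DT40 cells lacking endogenous Tdp1 but carrying stably transfected human TDP1. Compounds were applied without camptothecin, and cell growth kinetics were judged by ATP-dependent luminescence after ≥48 hr.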
# DT40 TDP1 CPT – DT40-hTDP1 cell growth loss with CPT; chicken DT40 Tdp1-/-;hTDP1 cells + 20 nM CPT, ATP luminescence, 48 h; Potency, µM (highest dose often 46.2 µM), inactives show top-dose activity change, negative = growth inhibition, most hits filed as inhibitors; 420,000 tested, 12% active; AID 686979; further: on the % scale 0 is the no-effect control and ±100 the full control effect; nearly all actives have a fitted effect of over 55% in size
#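 Chicken DT40 Tdp1-/- cells complemented with human TDP1, 400 cells/well, exposed to compounds plus 20 nM camptothecin for at least 48 h at 37 C; viability read as ATP content by CellTiter-Glo luminescence.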
# Active calls of the source: *; u = inconclusive; x = not tested or not shown; ! = a repeat was not active; [ ] = dose if it differs, or a comment. The call rests on the fitted dose curve; in most records, active means well fitted curve in the direction sought with a large enough effect; inconclusive means small, poorly fitted or top-dose-only effect, or another doubt; inactive means no such curve, though single readings can be large; an effect the other way counts as inactive or inconclusive. Potency means the concentration at half of the fitted maximal effect.
SMILES,TGFb inhibitor,HT1080NT lethal,HT1080 IDH1KD tx,HepG2 viability,DT40 TDP1 no CPT,DT40 TDP1 CPT
CCOC(=O)N1CCN(C(=O)c2[nH]c(C(F)(F)F)nc2-c2ccccc2)CC1,2%,u,u,-19%,16µM*,16µM*
COc1ccc(Nc2nc(S(=O)(=O)c3ccc(C)cc3)c(Cl)s2)cc1,11µM*,23µM*,23µM*,-30%,u,u
O=C(OCc1ccccc1)N1CCN(C(c2ccnc3ccccc23)c2nnnn2-c2ccc3c(c2)OCCO3)CC1 (centres undefined),x,u,u,x,8.2µM*,23µM*
Cc1ccc(OCC(=O)Nc2nonc2-c2ccc(C)c(C)c2)cc1C,-28%,x,x,-32%,u,u
O=C1[C@H](Cc2ccccc2)NCCCC[C@H](c2ccc(Cl)cc2)N1Cc1ccccc1,u,u,u,-24%,16µM*!,u
Cn1c(-c2c(N)n(CCCc3ccccc3)c3nc4ccccc4nc23)nc2ccccc21,u,u,u,-14%,u,u
CC(C)(C)C(=O)Cn1ncc(Br)c(Br)c1=O,u,u,u,-62%,1.8µM*,4.6µM*
COC(=O)c1ccc(NC(=O)c2c(NCc3ccc(OC)c(OC)c3)sc3c2CCCC3)cc1,u,x,x,-26%,5.2µM*,2.9µM*
Cc1cnc(C)c(Nc2nc(C(N)CCc3ccccc3)cs2)n1 (centres undefined),u,u,u,-66%,18µM*,16µM*
COc1ccc(CCNS(=O)(=O)c2cc(-c3onc(C)c3C)ccc2OC)cc1OC,-11%,x,x,0%,u,-24%
COc1ccc(N(CC(=O)NCCSCc2ccc(C)cc2)S(=O)(=O)c2ccccc2)cc1,-23%,-25%,u,-8%,7.3µM*,u
Cc1ccc(N(C)S(=O)(=O)c2c(C)noc2/C=C/N(C)C)cc1,-28%,-17%,2%,-28%,u,18µM*
COC(=O)c1c(NC(=O)c2nc3nc(C)cc(C(F)F)n3n2)sc2c1CCC2,-3%,2%,0%,-17%,16µM*,u
C#CCNC(=O)C1CCN(c2ccc(S(=O)(=O)N3CCOCC3)cc2Cl)CC1,-10%,3%,-13%,-2%,u,-15%
Cc1cccc(C(=O)Nc2nc(-c3nnn(-c4cc(F)ccc4F)c3C)ns2)c1,u,x,x,-38%,u,u
Cc1ccc(S(=O)(=O)NCc2ccc(C(=O)N3CCN(c4ccccn4)CC3)cc2)cc1,-23%,-3%,0%,-19%,u,u
CC1=CC2=NC(=O)/C(=C\c3cccn3CCOc3ccccc3C)C(=N)N2O1,u,u,u,-9%,u,21µM*
CC(C)(C)C(=O)Nc1cccc(C(=O)OCc2cc(=O)n3nc(C4CCCCC4)sc3n2)c1,u,x,x,2%,-3%,5%
CC(=O)/C=C1/SC(CC(=O)O)C(=O)N1c1ccccc1 (centres undefined),0%,4%,0%,10%,2%,5%
COc1ccc(C2CC(=O)c3cc(-c4nc(-c5cccc(Cl)c5)cs4)c(=O)[nH]c3C2)cc1OC (centres undefined),4%,x,x,-7%,9.2µM*,u
CC(OCc1ccccc1)C(NC(=O)OC(C)(C)C)C(=O)NC1COC2CC(n3ccc(=O)[nH]c3=O)OC12 (centres undefined),-1%,x,x,9%,x,x
CNC(=S)N(Cc1cc2cc(OC)c(OC)cc2[nH]c1=O)C1CCCC1,6%,6%,8%,-2%,-25%,-22%

# Screening data as filed in PubChem BioAssay.
